This passage reports Potency and outcome results from PubChem BioAssay (Tox21).

The nature of assay [1]: Nuclear factor erythroid 2-related factor 2/antioxidant responsive element (Nrf2/ARE) small molecule agonists: qHTS cell viability counter screen in human keratinocytes (AID 1919968; active = well fitted curve in the direction sought with a large enough effect in the repeat runs; an effect the other way counts as inactive or inconclusive; note: nearly all actives have a fitted effect of over 55% in size; note: potency is the fitted concentration of half-maximal effect). In a few lines:
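Measured as CellTiter-Fluor fluorescence, this readout tracks cytotoxicity in the same wells as the ARE-luciferase screen. HaCaT reporter cells (1,500/well) received compounds after a 5 h pre-incubation and were exposed for 23 h.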
(In general: qHTS replaces the single test concentration by a dilution series.)

Assay [2] is described as follows: Nuclear factor erythroid 2-related factor 2/antioxidant responsive element (Nrf2/ARE) small molecule agonists: luciferase reporter gene qHTS assay in human keratinocytes (AID 1919969). Note: nearly all actives have a fitted effect of over 35% in size. Note: potency is the fitted concentration of half-maximal effect. For orientation: In a reporter assay the amount or activity of a reporter protein is the signal.
Assay [3] concerns the target Gonadotropin-releasing hormone receptor (Homo sapiens) (UniProt P30968). Kind of assay: Human gonadotropin-releasing hormone receptor (GnRHR) small molecule agonists, calcium flux assay in GnRHR-HEK293 cells (AID 1920063). Note: nearly all actives have a fitted effect of over 35% in size. In a few lines: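 Fluorescence kinetics (480 nm excitation, 540 nm emission; 3 min, 1 s steps) report calcium mobilisation in human GnRHR-HEK293 cells in agonist mode. Dye incubation: 1 h, 37 C.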
For orientation: Calcium flux is commonly read through the fluorescence of an indicator in the cells.

Assay [4] concerns the target KiSS-1 receptor (Homo sapiens) (UniProt Q969F8). Description: Human kisspeptin (KISS1R) small molecule agonists, calcium flux assay in KISS1R-HEK293 cells (AID 1920064; active = well fitted curve in the direction sought with a large enough effect in the repeat runs; an effect the other way counts as inactive or inconclusive). In a few lines:
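Measures KISS1R agonism through calcium-sensitive dye fluorescence in stably transfected HEK293 cells, read for 3 min after pin-tool compound delivery; 15-point titrations in triplicate.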

Assay [5] can be described thus: G protein-coupled receptor (GPCR) small molecule agonists, calcium flux assay: HEK293 wild type cell line counter screen (AID 1920065). In a few lines: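 Readout: fluorescence at 480 nm excitation/540 nm emission, sampled at 1 s intervals for 3 min. Cells had been cultured 18 h, then dye-loaded 1 h at 37 C before compound or ATP addition.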
A short description of assay [6]: p53 small molecule agonists, cell-based qHTS assay with human liver microsomes (AID 1963577).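 Note: p53 response element beta-lactamase reporter cells with liver microsomes plus NADPH.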 In a few lines: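 16 h, 37 C exposure of p53RE-bla cells to compounds with human liver microsomes and NADPH (0.5 mg/mL final each); detection via LiveBLAzer mixture, 2 h dark at room temperature.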
The nature of assay [7]: p53 small molecule agonists, cell-based qHTS assay with rat liver microsomes (AID 1963578). In a few lines:
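With rat liver microsomes and NADPH present (0.5 mg/mL final each), p53RE-bla cells are treated with compound for 16 h at 37 C. LiveBLAzer detection mixture is then applied for 2 h at room temperature in the dark.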

Assay [8] is described as follows: p53 small molecule agonists, cell-based qHTS assay with rat liver microsomes: qHTS cell viability counter screen (AID 1963580). Note: nearly all actives have a fitted effect of over 45% in size. In a few lines: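 HCT-116 p53RE-bla, 4,000 cells/well, 5 h pre-incubation; cpd + rat liver microsomes 0.5 mg/mL + NADPH 0.5 mg/mL (final); 16 h, 37 C; CellTiter-Glo, 30 min RT; luminescence.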
The nature of assay [9]: p53 small molecule agonists, cell-based qHTS assay: qHTS cell viability counter screen (AID 1963581). Note: nearly all actives have a fitted effect of over 45% in size. In a few lines: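 In the same plates used for the p53 bla reporter, HCT-116 cells given compounds for 16 h at 37 C received CellTiter-Glo; luminescence was recorded 30 min later at room temperature.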
Assay [10] is described as follows: p53 small molecule agonists, cell-based qHTS assay (AID 1963582; active = well fitted activation curve with a large enough effect in the signal ratio in the repeat runs, not every such curve was filed as active; the % refers to the signal ratio). In a few lines: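 Compounds are pin-transferred in DMSO onto p53RE-bla cells and incubated 16 h at 37 C. The B/G FRET beta-lactamase substrate is then applied for 2 h at RT and fluorescence recorded.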
Assay [11] has as its target 5-hydroxytryptamine receptor 2A (Homo sapiens) (UniProt P28223). Description: 5-hydroxytryptamine receptor 2A (HTR2A) small molecule antagonists, cell-based qHTS assay (AID 1963586). Note: nearly all actives have a fitted effect of over 45% in size. In a few lines:
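Antagonist-mode intracellular calcium assay: DOI (4 nM) added after 5 min compound pre-incubation at room temperature to dye-loaded HTR2A-CHO cells. Fluorescence followed for 3 min, sampled every second.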

Assay [12] shares this target. Description: 5-hydroxytryptamine receptor 2A (HTR2A) small molecule agonists, cell-based qHTS assay (AID 1963587). Note: nearly all actives have a fitted effect of over 30% in size. In a few lines:
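Kinetic calcium-flux fluorescence (2 min, 1 sec intervals) after compound addition in agonist mode. HTR2A-CHO cells were cultured 18 h, then dye-loaded 1 h at 37 C.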

For assay [13], the target named is Muscarinic acetylcholine receptor M1 (Homo sapiens) (UniProt P11229). Kind of assay: Cholinergic receptor muscarinic 1 (CHRM1) small molecule agonists, cell-based qHTS assay (AID 1963589). Note: nearly all actives have a fitted effect of over 35% in size. In a few lines:
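Each compound was tested at 15 concentrations across three independent runs on dye-loaded CHO cells stably expressing human CHRM1, reading intracellular calcium fluorescence kinetically at 1 sec intervals.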

Assay [14] deals with Beta-2 adrenergic receptor (Homo sapiens) (UniProt P07550). Description: Adrenergic beta2 receptor (ADRB2) small molecule antagonists, cell-based qHTS assay (AID 1963592). Note: series mostly up to about 92 µM; nearly all actives have a fitted effect of over 50% in size. In a few lines:
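Cells (CHO, stable ADRB2 overexpression) incubated 18-20hr at 37C; compounds added from DMSO; agonist mix (1nM isoproterenol, 100uM IBMX, 25uM Ro-20-1724) added; 0.5hr RT; d2-cAMP and anti-cAMP-cryptate added; 1hr RT; 665/615 nm read.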

Assay [15] deals with D(2) dopamine receptor (Homo sapiens) (UniProt P14416). Kind of assay: Dopamine D2 receptor (DRD2) small molecule agonists, cell-based qHTS assay (AID 1963594). Note: nearly all actives have a fitted effect of over 35% in size. In a few lines:
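cAMP accumulation in DRD2-HEK293 cells measured by HTRF after 1 h detection; compounds added 10 min before NKH477 (200nM […]) forskolin-analogue stimulation, 30 min at room temperature, with Ro20-1724 present at 0.1 mM final.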

The target in assay [16] is Muscarinic acetylcholine receptor M1 (Homo sapiens) (UniProt P11229). Description: Cholinergic receptor muscarinic 1 (CHRM1) small molecule antagonists, cell-based qHTS assay (AID 1963588). Note: nearly all actives have a fitted effect of over 40% in size. In a few lines:
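CHRM1-CHO calcium-flux assay, antagonist mode. Cells were seeded 18 h, dye-loaded 1 h at 37 C and given compound for 5 min at RT, then acetylcholine was added at 50nM. FDSS fluorescence was read 3 min; 15 concentrations, three runs.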

Assay [17] deals with D(2) dopamine receptor (Homo sapiens) (UniProt P14416). Description: Dopamine D2 receptor (DRD2) small molecule antagonists, cell-based qHTS assay (AID 1963595; active = well fitted inhibition curve with a large enough effect in the signal ratio in the repeat runs, with a control signal flat; the % refers to the signal ratio). In a few lines: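 Cells were plated and grown for 24 h at 37 °C. Ro20-1724 (0.1 mM final) went in first, then compound for 10 min. NKH477 (200 nM) with quinpirole (12 nM) followed for 30 min at RT, then HTRF detection reagents for 1 h.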

Assay [18] in a line: cAMP Responsive Elements (CRE) small molecule agonists, cell-based qHTS assay (AID 1963590). In a few lines: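 Cell line: CRE-bla HEK 293T; medium DMEM/10% dialyzed FBS/0.1 mM NEAA/1 mM pyruvate/25 mM HEPES; 3 h compound exposure; beta-lactamase FRET readout after 2 h substrate loading at RT.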
A short description of assay [19]: cAMP Responsive Elements (CRE) small molecule antagonists, cell-based qHTS assay (AID 1963591; active = well fitted inhibition curve with a large enough effect in the signal ratio in the repeat runs, not every such curve was filed as active; the % refers to the signal ratio). In a few lines:
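Inhibition of NKH477-driven (0.25 uM final) CRE-beta-lactamase signal in HEK293T cells, 3 h compound exposure at 37 °C, detected by FRET substrate fluorescence.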

Inconclusive results are not listed. Active and inactive are the calls of the source. Unless noted, calls come from the whole dose curve.

Sequence of KiSS-1 receptor (Homo sapiens) (Q969F8 whole entry, looked up): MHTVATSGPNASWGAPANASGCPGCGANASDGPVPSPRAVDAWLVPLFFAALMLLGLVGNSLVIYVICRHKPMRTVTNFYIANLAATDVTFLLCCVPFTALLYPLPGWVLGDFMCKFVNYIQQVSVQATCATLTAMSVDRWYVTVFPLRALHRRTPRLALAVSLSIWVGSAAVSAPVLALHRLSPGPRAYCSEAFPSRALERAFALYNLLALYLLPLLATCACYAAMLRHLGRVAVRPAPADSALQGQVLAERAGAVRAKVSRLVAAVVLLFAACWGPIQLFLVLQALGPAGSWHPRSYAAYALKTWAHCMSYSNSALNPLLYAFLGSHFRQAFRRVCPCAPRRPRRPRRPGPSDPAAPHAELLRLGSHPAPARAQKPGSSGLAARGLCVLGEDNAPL
Sequence of Muscarinic acetylcholine receptor M1 (Homo sapiens) (P11229 whole entry, looked up): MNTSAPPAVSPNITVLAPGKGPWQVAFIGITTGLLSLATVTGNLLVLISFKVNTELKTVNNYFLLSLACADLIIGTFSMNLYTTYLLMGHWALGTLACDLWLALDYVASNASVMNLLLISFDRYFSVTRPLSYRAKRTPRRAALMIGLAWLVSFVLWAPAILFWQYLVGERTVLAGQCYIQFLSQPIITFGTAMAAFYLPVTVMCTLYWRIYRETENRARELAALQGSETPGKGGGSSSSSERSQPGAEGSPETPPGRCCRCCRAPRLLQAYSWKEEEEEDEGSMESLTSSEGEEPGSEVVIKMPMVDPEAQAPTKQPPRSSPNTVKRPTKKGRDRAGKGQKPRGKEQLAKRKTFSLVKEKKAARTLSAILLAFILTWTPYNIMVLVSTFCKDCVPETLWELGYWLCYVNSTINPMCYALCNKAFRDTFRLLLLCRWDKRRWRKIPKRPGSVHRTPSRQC
Sequence of D(2) dopamine receptor (Homo sapiens) (P14416 whole entry, looked up): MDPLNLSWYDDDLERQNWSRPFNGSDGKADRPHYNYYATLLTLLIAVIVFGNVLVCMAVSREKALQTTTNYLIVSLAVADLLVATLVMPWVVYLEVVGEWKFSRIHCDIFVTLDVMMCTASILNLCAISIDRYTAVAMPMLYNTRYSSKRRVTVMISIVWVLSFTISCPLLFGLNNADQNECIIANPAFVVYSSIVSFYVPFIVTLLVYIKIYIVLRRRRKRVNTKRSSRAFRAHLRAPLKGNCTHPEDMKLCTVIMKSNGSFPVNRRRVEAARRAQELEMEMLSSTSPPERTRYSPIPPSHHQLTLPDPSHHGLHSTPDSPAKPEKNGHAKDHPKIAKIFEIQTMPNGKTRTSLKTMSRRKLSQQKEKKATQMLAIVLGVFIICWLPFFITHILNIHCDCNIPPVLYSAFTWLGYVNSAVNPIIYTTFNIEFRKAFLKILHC
Sequence of Beta-2 adrenergic receptor (Homo sapiens) (P07550 whole entry, looked up): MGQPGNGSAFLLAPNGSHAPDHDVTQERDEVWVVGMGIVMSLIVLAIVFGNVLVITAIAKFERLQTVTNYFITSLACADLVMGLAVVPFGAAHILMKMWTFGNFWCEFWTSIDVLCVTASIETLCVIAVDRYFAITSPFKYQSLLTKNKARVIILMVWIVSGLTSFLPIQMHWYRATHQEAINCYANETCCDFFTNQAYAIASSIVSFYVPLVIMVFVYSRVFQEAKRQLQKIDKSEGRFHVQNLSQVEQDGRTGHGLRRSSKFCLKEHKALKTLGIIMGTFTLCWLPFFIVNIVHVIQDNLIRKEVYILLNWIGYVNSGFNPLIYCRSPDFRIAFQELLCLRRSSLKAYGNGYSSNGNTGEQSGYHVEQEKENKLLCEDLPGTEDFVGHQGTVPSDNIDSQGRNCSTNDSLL
Sequence of 5-hydroxytryptamine receptor 2A (Homo sapiens) (P28223 whole entry, looked up): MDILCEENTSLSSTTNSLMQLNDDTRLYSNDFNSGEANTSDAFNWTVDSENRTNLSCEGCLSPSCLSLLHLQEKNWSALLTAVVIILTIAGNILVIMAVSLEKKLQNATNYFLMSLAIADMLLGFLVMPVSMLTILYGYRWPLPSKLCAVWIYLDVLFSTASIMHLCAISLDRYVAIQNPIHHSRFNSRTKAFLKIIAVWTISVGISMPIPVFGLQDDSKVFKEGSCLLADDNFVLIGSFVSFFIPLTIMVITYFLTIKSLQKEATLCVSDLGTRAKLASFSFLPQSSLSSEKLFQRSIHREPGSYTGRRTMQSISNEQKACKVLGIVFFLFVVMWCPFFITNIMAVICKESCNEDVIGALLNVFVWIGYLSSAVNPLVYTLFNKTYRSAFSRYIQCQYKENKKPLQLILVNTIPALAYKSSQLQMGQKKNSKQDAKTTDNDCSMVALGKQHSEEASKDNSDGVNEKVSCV
Sequence of Gonadotropin-releasing hormone receptor (Homo sapiens) (P30968 whole entry, looked up): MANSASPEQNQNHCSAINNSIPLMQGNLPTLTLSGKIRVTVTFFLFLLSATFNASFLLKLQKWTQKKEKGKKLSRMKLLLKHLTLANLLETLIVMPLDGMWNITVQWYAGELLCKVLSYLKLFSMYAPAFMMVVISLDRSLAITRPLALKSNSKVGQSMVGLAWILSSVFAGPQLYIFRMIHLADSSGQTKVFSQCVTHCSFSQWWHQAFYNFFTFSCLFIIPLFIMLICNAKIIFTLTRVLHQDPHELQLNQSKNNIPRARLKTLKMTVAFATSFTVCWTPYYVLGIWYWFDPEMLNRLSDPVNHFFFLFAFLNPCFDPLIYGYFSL

Turning to `Cc1nc(C)nc(N2C[C@@H](C)N(c3ccnc([C@@H](C)O)n3)[C@@H](C)C2)n1`, the Potency result in assay [1], in assay [2], in assay [3], in assay [6], in assay [7] and in [8] was “inactive” in each case. Further, the Potency entry in assay [9], in [10], in [11], in [12], in assay [13] and in assay [14] was “inactive” in each case. For the same compound, in [15], the Potency result was “inactive”. Moreover, the outcome in assay [4] and in [5] was inactive.
In the case of `C#CC(C)N(C)C(=O)Nc1ccc(Cl)cc1` (stereo unspecified), the Potency entry in assay [1], in [2], in [3], in assay [6], in assay [7] and in assay [8] was “inactive” in each case. The Potency entry in [9], in assay [10], in assay [11], in [16], in assay [14] and in assay [15] was “inactive” each time. The Potency result in assay [17] was “inactive”. The result in assay [4] and in assay [5] was inactive.
`COCCO`: the Potency result in assay [1], in [2], in assay [3], in assay [6], in [7] and in [8] was “inactive” throughout. In addition, the Potency entry in [10], in assay [11], in assay [12], in [16], in assay [13] and in assay [18] was “inactive” throughout. Further, the Potency result in assay [19], in [14], in [15] and in assay [17] was “inactive” in each case. In addition, the outcome in assay [4] and in assay [5] was inactive.
`CCN1CC(CCN2CCOCC2)C(c2ccccc2)(c2ccccc2)C1=O` (stereo unspecified): the Potency result in assay [1], in assay [2], in [3], in assay [6], in [7] and in assay [8] was “inactive” throughout. Also, the Potency result in assay [9], in assay [10], in assay [18], in assay [19], in assay [14] and in assay [15] was “inactive” in each case. Also, the Potency entry in [17] was “inactive”. The outcome in assay [4] and in assay [5] was inactive.
For `O=c1[nH]sc2cc(Cl)ccc12`, the results for the Potency in assay [1] and in [2] were 18.8 µM (active) and 13.3 µM (active), respectively. The Potency result in assay [3], in assay [6], in assay [7], in [8], in [9] and in assay [11] was “inactive” throughout. For the same compound, the Potency entry in assay [12], in [16] and in assay [13] was “inactive” each time. The result in assay [4] and in assay [5] was inactive.
For the compound `CNC(=O)c1cc(Oc2ccc(NC(=O)Nc3ccc(Cl)c(C(F)(F)F)c3)cc2)ccn1`, the Potency in [1] is 26.6 µM (active). In addition, the Potency entry in assay [2], in assay [3], in assay [6], in assay [7], in assay [8] and in assay [9] was “inactive” each time. Besides, the Potency entry in [12], in assay [16], in assay [13], in assay [14], in [15] and in assay [17] was “inactive” throughout. Besides, the result in [4] and in [5] was inactive.
Consider `CCN(CC)C(=O)N1CCN(C)CC1`, for which the Potency entry in assay [1], in assay [2], in assay [3], in assay [6], in assay [7] and in assay [8] was “inactive” in each case. In addition, the Potency entry in assay [9], in assay [11], in assay [12], in assay [16], in assay [13] and in [18] was “inactive” each time. For the same compound, the Potency entry in assay [19], in assay [14], in [15] and in assay [17] was “inactive” in each case. Further, the outcome in [4] and in [5] was inactive.
Turning to `CCCCCCOC(=O)CCC`, the Potency result in assay [1], in [2], in assay [3], in [6], in assay [7] and in [8] was “inactive” each time. The Potency entry in assay [9], in [10], in [12], in [16], in assay [13] and in assay [18] was “inactive” throughout. In addition, the Potency result in assay [19], in assay [14] and in [15] was “inactive” in each case. Moreover, the result in [4] and in assay [5] was inactive.
Regarding `C1CCN2C[C@@H]3C[C@@H](CN4CCCC[C@@H]34)[C@H]2C1`, the Potency result in assay [1], in assay [2], in assay [3], in assay [6], in [7] and in assay [8] was “inactive” in each case. Besides, the Potency entry in assay [9], in assay [10], in assay [18], in assay [19], in [14] and in assay [15] was “inactive” in each case. In addition, the Potency entry in assay [17] is “inactive”. Besides, the result in [4] and in assay [5] was inactive.
